Bioassay records from PubChem BioAssay.
Many of the other results were omitted from the sample, so hits are more common in it than they were.
Tgondii IFNg: inhibitors of Toxoplasma gondii growth with IFN-gamma. Toxoplasma gondii growth in IFN-gamma-treated host cells; active compounds read low. activity change, negative = inhibition, % (concentration not given with the values). actives 3.8% (n = 69,000); in the data active = activity change below about -70%, passing the limit was not always enough;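 also: host cells are HeLa cells infected with Toxoplasma gondii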
Hits are given with their value; n = inactive; ! = not confirmed by another sample.

SMILES	Tgondii IFNg
CN1CC(=O)N(c2ccsc2)CC12CCN(C(=O)Nc1ccccc1F)C2 (centres undefined)	-101
Cc1oc(-c2ccccc2)nc1CN1C(=O)C(O)(c2ccccc2)c2ccccc21 (centres undefined)	n
COc1ccccc1NC(=O)c1nnn(Cc2nc(-c3ccccc3)oc2C)c1C	n
Cc1oc(-c2ccc(NC(=O)c3ccc(F)c(Cl)c3)cc2)nc1Cn1cccn1	n
COc1ccc(C(=O)Nc2ccc(-c3nc(Cn4cc(C)cn4)c(C)o3)cc2)cc1	n
CCOC(=O)c1[nH]ncc1-c1ccc(Cl)cc1Cl	-95
CCCCCCCCCCCCCCCCn1cc[n+](Cc2ccccc2)c1C	-79
CCOc1cc(C(=O)Nc2ccc3c(c2)CCC(=O)N3)cc(OCC)c1OCC	n
COC1CCN(Cc2cn(-c3ccc(F)cc3F)nc2-c2ccccc2C)CC1	n
CSc1nccc(-c2ccc(S(C)(=O)=O)cc2)n1	n
CCn1ncnc1CN1C[C@H](N)C[C@H]1C(=O)NC(C)C	n
Cc1cccc(C)c1OCCn1ccnc1-c1cccnc1	n
O=C1c2ccccc2C(=O)N1CCS(=O)(=O)N1CCC2(CCNCC2)C1	n
Cc1ccccc1N1CC2(CCN(C(=O)C3CC3)C2)CC1=O (centres undefined)	n
COc1ccc(CNC(=O)Cn2c(=O)cc(C(=O)N3CCc4ccccc4C3)c3ccccc32)cc1	n
Cc1cccnc1N1CCN(C(=O)c2cn(CC3CCCNC3)nn2)CC1 (centres undefined)	n
Clc1cc2c(cc1-c1nccn1-c1ccc(Oc3nn[nH]n3)cc1)OCO2	n
C/C=C/c1ccc(C2[C@H]3CNC[C@@H]2N3C(=O)NC2CCCCC2)cc1 (some centres undefined)	-76!
COc1cccc(CNC(=O)c2nc3c(o2)CN(c2ncccn2)C3)c1	n
O=C(NCc1ccccc1F)c1nc(Nc2ccc(F)cc2)c2ccccc2n1	n
O=C(c1cncc(N2CCC(O)(CO)CC2)n1)N1CCCC1	n
Cc1cnn(Cc2nc(-c3ccc(NC(=O)c4ccc(Cl)cc4)cc3)oc2C)c1	-87
Clc1cc(Cl)cc(N=c2ssnc2-c2ccccc2Cl)c1	-90
Cc1csc(NC(=O)CN2CCC(c3ccc(F)cc3)CC2)n1	n
CCc1noc(CC)c1C(=O)Nc1nc(-c2ccc(OC)c(OC)c2)cs1	-82.3
SMILES	Tgondii IFNg
O=C(Cc1ccc(O)cc1)NCCNC(=S)Nc1ccc(Cl)cc1	-96.3
Cc1csc2ncnc(-c3cccc4[nH]ccc34)c12	-74.1
CCC(Cn1ccnc1)NC(=O)Cc1c(C)[nH]c2c(C)ccc(C)c12 (centres undefined)	n
CC1CCN(S(=O)(=O)N2CCCC(c3nc4ccccc4n3C(C)C)C2)CC1 (centres undefined)	n
Cn1cc(C(=O)N2C[C@@H]3COC[C@@]3(COc3ccc(C#N)cn3)C2)cn1	n
COc1ccc(-c2cc(C(=O)N3CCN(S(=O)(=O)N4CCCC4)CC3)[nH]n2)cc1	n
COc1ccc(CNc2nc(-c3nnc(-c4ccccc4)o3)nc3ccccc23)cc1	n
Cc1ccc2[nH]cc(CCN3CC(C(=O)NC4CCCCCCC4)CC3=O)c2c1 (centres undefined)	n
Clc1ccc(Nc2nc3nonc3nc2Nc2ccc(Cl)cc2)cc1	-103.2
CC(=O)N1CCC(C(=O)N(C)C(C)Cc2ccccn2)CC1 (centres undefined)	n
COc1ccc(CNC(=O)c2nc(-c3ccc(C)cc3)n3c2CCCCC3)cc1	n
Cc1ccc(NC(=O)Cn2c(=O)cc(C(=O)N3CCCC3)c3ccccc32)cc1	n
CN1CCN(S(=O)(=O)c2ccc(-c3cnc(N)c(C(=O)Nc4cccnc4)n3)cc2)CC1	-71
COc1ccc2c(c1OC)C(=O)OC2[C@H]1c2c(cc3c(c2OC)OCO3)CCN1C (some centres undefined)	n
O=C(Nc1ccc2c(c1)OCO2)c1c(O)c2cccnc2n(-c2ccccc2)c1=O	n
CC(C)c1ccc2[nH]c(=O)c(CNc3ccc4[nH]ncc4c3)cc2c1	-82
O=C(CCc1nc(-c2ccccn2)no1)N1CCc2sccc2C1c1ccco1 (centres undefined)	n
C#CCN(CC=C)C(=O)CC(=O)Nc1ccccc1C	n
C[C@H]1CCCCO[C@H](CN(C)Cc2ccncc2)[C@@H](C)CN([C@@H](C)CO)C(=O)c2cc(NS(=O)(=O)c3ccc(Cl)cc3)ccc2O1	n
O=C(NCCc1cccnc1)c1ccn(-c2ccc3ccc(-c4cccc(F)c4)cn23)n1	n
c1ccc(-c2csc3ncnc(NCC4CCCO4)c23)cc1 (centres undefined)	n
C=CCC(=O)N(CCSCC)C1CCCCC1	n
C=CC[C@@H]1CC=C[C@@H](C)N1C(=O)CCn1cncn1	n
COc1ccc(NC(=O)c2c(O)c3cccnc3n(-c3ccc(F)cc3)c2=O)cc1Cl	n
CCc1cc(C(F)(F)F)c2c(C3CCN(C(=O)c4cc(C(C)C)[nH]n4)CC3)noc2n1	-76
SMILES	Tgondii IFNg
CCC[C@H](Nc1nc(-c2ccc(NC(=O)NCC)c(OC)c2)ncc1C)c1cccnc1	-78
CC(C)(C)c1csc(SCC(=O)Nc2ccccc2)n1	n
CC(=O)c1cc(C(=O)N(CCN(C)C)Cc2ccc(C)s2)c(=O)[nH]c1C	n
Cc1cc(C(=O)N2CCC3(CCCNC3)C2)ccc1N1CCOCC1 (centres undefined)	n
C[C@@H]1CN([C@H](C)CO)S(=O)(=O)c2ccc(C#CC3(O)CCCC3)cc2O[C@@H]1CN(C)C(=O)Nc1cccc(F)c1	-98.7
Cc1c(-c2nc(-c3ccc(C(C)(C)C)cc3)no2)sc2cc(C(C)(C)C)sc12	n
CCn1c(=O)c(-c2nc(-c3ccc4c(c3)OCO4)no2)c(O)c2ccccc21	n
OCC(O)CN1CCN(c2ccccc2)CC1 (centres undefined)	n
CC(C)N1CCNC(=O)C1CC(=O)NC1CCN(Cc2ccccn2)CC1 (centres undefined)	n
C[C@]12CCC3C(CC=C4C[C@@H](O)CC[C@@]43C)C1CCC2[C@]1(C)CCC(=O)O1 (some centres undefined)	n
CCN1c2cc(C)ccc2-n2cccc2C12CCN(C(=O)NCCc1ccccc1)CC2	n
COc1cccc(C#Cc2ccc3c(c2)O[C@H](CN(C)C(=O)CN2CCOCC2)[C@@H](C)CN([C@H](C)CO)S3(=O)=O)c1	n
CC1=C(C(=O)N(C)CCCOc2ccccc2C)C(C)NC(=O)N1 (centres undefined)	n
O=C(CCCl)NCCc1ccccc1	n
Cc1cc2c(cc1-c1nccn1CCc1nc(-c3cccnc3)no1)OCO2	n
Cc1ccc(-c2noc(C3CCN3C(=O)c3ccc(=O)[nH]n3)n2)s1 (centres undefined)	n
CCOCC1CN(C(=O)c2ccsc2)Cc2nn(C)cc21 (centres undefined)	n
COCCN1CCN(C(=O)N2CCOCC2)Cc2cccnc21	n
CC(c1cc2ccccc2s1)N(O)C(N)=O (centres undefined)	n
Cc1ccc(F)cc1-n1c(-c2ccn[nH]2)n[nH]c1=O	n
O=C(O)CN1CCC2(CCc3cc(-c4ccncc4)ccc32)CC1	n
CO[C@H]1CN(C)C(=O)c2ccc(NC(=O)c3nc4ccccc4s3)cc2OC[C@@H](C)N(Cc2cccnc2)C[C@@H]1C	n
O=C(c1ccncc1)N1CCCC2(CCCN2Cc2cccc(F)c2)C1 (centres undefined)	n
Cn1c(=O)c2c(nc(N3CCN=C3SCC(N)=O)n2Cc2ccccc2)n(C)c1=O	n
O=S(=O)(Cc1ccccc1)N1CC2CN(Cc3cccc(Cl)c3)CC2C1 (centres undefined)	n
O=C(Cn1ncc2c(N3CCN(c4ccccn4)CC3)ncnc21)Nc1ccccc1C(F)(F)F	n
CC1(COc2ccccc2)NCCc2[nH]cnc21 (centres undefined)	n
